Results on 12 molecules are retold here after PubChem BioAssay (NCI).

Molecules are shown by their SMILES. This is part of a sample that, as a whole, favours compounds with a hit. Of some 83,000 tested, about 20% had one in any assay.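 Method: cells in 96-well plates; compound added at one concentration; 48 h incubation; percent growth measured; values under 10 scored active.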 A number with no mark means an inactive call. Active and inactive are the calls of the source.

The experiment has as its system HL-60(TB) leukemia. Description: NCI-60 one-dose screen, 48 h (100 = growth as untreated, 0 = no growth, -100 = all killed). Particulars: 10 µM unless noted.
As for `COc1ccc(-c2ccc3c4c(cccc24)C(=O)N(N2C(=O)c4cccc5cccc(c45)C2=O)C3=O)cc1`, the growth is 103%.
With `O=C1[C@H]2Cc3c([nH]c4ccccc34)[C@@H](c3ccc(Br)cc3)N2C(=O)CN1C1CCN(CC2CCCCC2)CC1`, the growth is -70.6% (active).
The value for `CCCCCc1ccc(S(=O)(=O)Nc2cc(-c3csc(NC(=O)CN4CCN(C)CC4)n3)ccc2N2CCN(C)CC2)cc1` was -48.8% (active); that for `Nc1cc(F)ccc1NC(=O)c1ccc(NC(=O)C/C=C/c2cccnc2)cn1` was 11.3%; that for `CCN1CCN(c2cc(C(=O)Nc3nc4ccc(Oc5ccnc(C(=O)NC)c5)cc4s3)cc(C(F)(F)F)c2)CC1` was 18.7%.
As for `O=C(Nc1cccc(Cl)c1)Nc1nc2ccc([N+](=O)[O-])cc2s1`, the growth is -40% (active).
Then `O=C(CSc1nnc(-c2ccc(Cl)cc2)n1-c1ccccc1)Nc1ccccc1Cl`, with 91.8%; and `CC(C)(O)c1cncc(-c2ccc3ncnc(NCc4ccccc4)c3c2)c1`, with 105%.
The value for `COc1c(N2CC3CCCNC3C2)c(F)cc2c(=O)c(C(=O)N/N=C/c3ccccc3)cn(C3CC3)c12` (configuration not stated) was 73.6%; that for `Cn1cc(-c2cc3ncnc(Nc4ccc(NC(=O)Nc5cc(C(C)(C)C)on5)cc4)c3s2)cn1` was 13.6%.
As to `CC1(C)CC[C@]2(C(=O)O)CC[C@]3(C)C(=CC[C@@H]4[C@@]5(C)CC/C(=N\OCCC#N)C(C)(C)[C@@H]5CC[C@]43C)[C@@H]2C1`, the growth is 148%.
`Fc1ccc2nc(-c3cnn4cccnc34)sc2c1`: the growth was 96.7%.
